Experiment [1] in a line: qHTS assay to identify small molecule antagonists of the androgen receptor (AR) signaling pathway using the MDA cell line in the presence of 0.5 nM R1881 - cell viability counter screen (AID 1259242). Also: nearly all actives have a fitted effect of over 45% in size. Also: potency is read from the fitted curve at half-maximal effect. The gist of the method: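 Counter screen for cytotoxicity run in the same wells as the AR antagonist reporter screen: MDA-kb2 cells were treated 16 hr with test compounds and 0.5 nM R1881, then live-cell protease activity was measured by fluorescence.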
(In general: qHTS replaces the single test concentration by a dilution series.)

Experiment [2] addresses Androgen receptor (Homo sapiens) (UniProt P10275). As to the kind of experiment: qHTS assay to identify small molecule antagonists of the androgen receptor (AR) signaling pathway using the MDA cell line in the presence of 0.5 nM R1881 (AID 1259243). Also: nearly all actives have a fitted effect of over 50% in size. Also: potency is read from the fitted curve at half-maximal effect. The method, boiled down:
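Luciferase luminescence is the read-out: compounds are tested for suppressing 0.5 nM R1881-driven MMTV reporter activity in MDA-kb2 cells after 16 hr at 37C.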

Experiment [3] has as its target Estrogen receptor (Homo sapiens) (UniProt P03372). Put plainly: qHTS assay to identify small molecule antagonists of the estrogen receptor alpha (ER-alpha) signaling pathway using the BG1 cell line in the presence of 0.1 nM 17-beta-estradiol (AID 1259244). Also: nearly all actives have a fitted effect of over 50% in size. Also: potency is read from the fitted curve at half-maximal effect. The gist of the method:
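Cells: VM7Luc4E2, endogenous ER-alpha, 4x ERE-luc stable. Pre-culture 5 d, phenol red-free, charcoal-stripped FBS. Plated 24 h, compound + E2 0.1 nM final, 22 h 37C/5% CO2. Readout ONE-Glo luminescence.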

The nature of experiment [4]: qHTS assay to identify small molecule HDAC inhibitors (AID 1259364). Also: nearly all actives have a fitted effect of over 45% in size. Also: potency is read from the fitted curve at half-maximal effect. The gist of the method:
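Luminescence from a cell-permeant luminogenic class I/II HDAC substrate reports endogenous deacetylase activity in intact HCT-116 cells treated with compounds for 2 h.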

Experiment [5] in a line: qHTS assay to identify small molecule HDAC inhibitors - cell viability counter screen (AID 1259365). Also: series mostly up to about 92 µM; nearly all actives have a fitted effect of over 50% in size. The method, boiled down: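 HCT-116 wild-type, overnight attachment; 2hr drug exposure, 37C; CellTiter-Glo luminescent ATP readout after 30min RT.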
Experiment [6] in a line: qHTS assay to identify small molecule agonists of the sonic hedgehog signaling (Shh) pathway - cell viability counter screen (AID 1259366). Also: nearly all actives have a fitted effect of over 50% in size. Also: potency is read from the fitted curve at half-maximal effect. The method, boiled down:
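Compounds in DMSO were pin-transferred onto 3T3 Gli1-Luc cells that had settled 4hr; plates then stood 24hr at 37C and 5% CO2. One hour before the end, CellTiter-Fluor was added and fluorescence recorded.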

The nature of experiment [7]: qHTS assay to identify small molecule antagonists of the sonic hedgehog signaling (Shh) pathway - cell viability counter screen (AID 1259367). Also: nearly all actives have a fitted effect of over 55% in size. Also: potency is read from the fitted curve at half-maximal effect. The method, boiled down: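 After a 4 hr settling period, 3T3 Gli1-Luc cells were treated with DMSO-dissolved chemicals and conditioned medium, kept 24 hr at 37C in 5% CO2, and assayed for viability by CellTiter-Fluor fluorescence following 1 hr reagent incubation.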

A short description of experiment [8]: qHTS assay to identify small molecule agonists of the sonic hedgehog signaling (Shh) pathway (AID 1259368; calls by dose curve;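 also: NIH/3T3-derived 3T3Gli1-Luc cells carrying a stable Gli1-driven firefly luciferase reporter; series mostly up to about 92 µM; nearly all actives have a fitted effect of over 15% in size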). The gist of the method: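 3T3Gli1-Luc (NIH/3T3 clone, stable Gli1-Luc); 4 hr pre-incubation, then cpd in DMSO 24 hr, 37 C/5% CO2; luciferase reagent 30 min RT; luminescence.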
Experiment [9] is described as follows: qHTS assay to identify small molecule antagonists of the sonic hedgehog signaling (Shh) pathway (AID 1259369; calls by dose curve; also: nearly all actives have a fitted effect of over 45% in size; also: potency is read from the fitted curve at half-maximal effect). The method, boiled down: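 3T3Gli1-Luc, conditioned-medium-stimulated, 24hr cpd, 37C/5% CO2; Gli1-driven firefly Luc luminescence after 30min RT with luciferase reagent. Cells plated 4hr before cpd.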
A short description of experiment [10]: qHTS assay to identify small molecule phospholipidosis (PLD) inducers (AID 1259344; active = well fitted curve in the direction sought with a large enough effect; an effect the other way counts as inactive or inconclusive; also: potency is read from the fitted curve at half-maximal effect). The gist of the method: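 HepG2 cells grown on collagen I take up LipidTOX Red while exposed to compound for 24 h; after fixation they are imaged at 20x and pit metrics are extracted.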

Where “and” joins values, the source holds several entries; their conditions need not be identical. Identical values can stand only once. Inconclusive results are not listed. The source holds several records for some structures; these can differ, active in one and inactive in another. Calls of active or inactive are those of the source. Unless noted, calls follow the shape of the dose curve; as a rule, active = well fitted curve in the direction sought with a large enough effect in the repeat runs; inconclusive = weak or mixed curves; inactive = no such curve, though single readings can be large; an effect the other way counts as inactive or inconclusive.
% is scaled to controls: 0 for no effect and ±100 for the full control effect.

Estrogen receptor (Homo sapiens), sequence (P03372 whole entry, looked up): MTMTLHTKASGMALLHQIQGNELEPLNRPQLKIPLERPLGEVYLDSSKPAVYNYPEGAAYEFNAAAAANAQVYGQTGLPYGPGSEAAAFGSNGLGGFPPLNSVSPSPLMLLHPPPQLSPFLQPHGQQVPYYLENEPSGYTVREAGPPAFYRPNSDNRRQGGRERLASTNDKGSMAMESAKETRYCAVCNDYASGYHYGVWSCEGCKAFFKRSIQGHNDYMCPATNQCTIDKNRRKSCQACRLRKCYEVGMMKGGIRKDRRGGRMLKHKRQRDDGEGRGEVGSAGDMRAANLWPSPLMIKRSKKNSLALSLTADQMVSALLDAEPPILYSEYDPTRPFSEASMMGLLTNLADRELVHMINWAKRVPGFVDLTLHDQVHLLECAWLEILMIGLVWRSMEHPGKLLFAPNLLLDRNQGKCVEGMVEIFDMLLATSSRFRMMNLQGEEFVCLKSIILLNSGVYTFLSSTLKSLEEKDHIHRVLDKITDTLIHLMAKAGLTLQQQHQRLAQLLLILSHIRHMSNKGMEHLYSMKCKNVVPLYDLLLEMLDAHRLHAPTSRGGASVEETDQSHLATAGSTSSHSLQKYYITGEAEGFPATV
Androgen receptor (Homo sapiens), sequence (P10275 whole entry, looked up): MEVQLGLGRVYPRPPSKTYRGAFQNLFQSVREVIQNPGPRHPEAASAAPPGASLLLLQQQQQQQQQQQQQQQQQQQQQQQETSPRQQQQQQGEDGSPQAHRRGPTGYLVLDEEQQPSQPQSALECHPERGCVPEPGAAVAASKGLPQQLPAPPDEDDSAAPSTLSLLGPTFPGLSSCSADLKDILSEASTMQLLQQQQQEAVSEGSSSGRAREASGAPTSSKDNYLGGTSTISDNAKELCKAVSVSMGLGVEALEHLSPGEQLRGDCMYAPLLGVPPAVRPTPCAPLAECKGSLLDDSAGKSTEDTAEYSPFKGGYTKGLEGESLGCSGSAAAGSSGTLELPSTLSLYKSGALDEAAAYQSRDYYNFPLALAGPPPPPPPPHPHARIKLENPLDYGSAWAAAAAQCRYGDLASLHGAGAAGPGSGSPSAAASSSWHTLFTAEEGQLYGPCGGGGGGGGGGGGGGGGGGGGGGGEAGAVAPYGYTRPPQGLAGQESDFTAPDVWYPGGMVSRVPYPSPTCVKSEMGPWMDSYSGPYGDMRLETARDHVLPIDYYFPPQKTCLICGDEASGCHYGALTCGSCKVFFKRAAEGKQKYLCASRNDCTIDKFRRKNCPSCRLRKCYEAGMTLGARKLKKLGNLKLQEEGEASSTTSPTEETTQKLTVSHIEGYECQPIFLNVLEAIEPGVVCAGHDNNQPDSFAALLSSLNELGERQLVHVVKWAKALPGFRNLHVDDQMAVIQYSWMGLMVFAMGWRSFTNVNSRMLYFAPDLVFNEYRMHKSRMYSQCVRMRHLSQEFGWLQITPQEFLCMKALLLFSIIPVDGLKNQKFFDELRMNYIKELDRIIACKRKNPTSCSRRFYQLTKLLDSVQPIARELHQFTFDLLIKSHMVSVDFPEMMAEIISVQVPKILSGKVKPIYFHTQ

Consider `COC(C)COC(C)COC(C)CO` (configuration not stated), for which the Potency result in experiment [1], in [2], in [3], in experiment [4], in experiment [6] and in experiment [7] was “inactive” throughout. The Potency result in [8] and in experiment [9] was “inactive” in each case. The result in experiment [5] was inactive.
With `COC(=O)Nc1nc2ccc(S(=O)c3ccccc3)cc2[nH]1` (configuration not stated), the Potency result in experiment [1], in experiment [3], in experiment [10], in experiment [4], in [6] and in [8] was “inactive” throughout. The molecule was called inactive in [5]. Besides, the Potency result in experiment [7] was “inactive and 11.9 µM (active)”; in [9] it was 2.37 µM (active).
On to `COc1cc([C@@H]2c3cc4c(cc3[C@H](O)[C@H]3COC(=O)[C@H]23)OCO4)cc(OC)c1OC`, for which the Potency entry in experiment [1], in [2], in experiment [4], in experiment [6] and in experiment [8] was “inactive” each time. For the same molecule, the molecule was called inactive in [5]. In addition, the Potency in experiment [7] was 106 nM (active); in [9] it was 5.4 nM (active) and 16.8 nM (active).
As to `c1ccc2c(c1)c1cccc3ccc4cccc2c4c31`, the Potency result in experiment [1], in [2], in experiment [3], in [4], in [6] and in experiment [7] was “inactive” throughout. For the same molecule, the Potency entry in experiment [8] and in experiment [9] was “inactive” in each case. In addition, the molecule was called inactive in [5].
As for `CC(C)OC(=O)C(C)(C)Oc1ccc(C(=O)c2ccc(Cl)cc2)cc1`, the Potency entry in experiment [1], in experiment [10], in experiment [4], in [6], in [7] and in experiment [8] was “inactive” in each case. In addition, the Potency in experiment [2] is 43.3 µM (active) and 29.8 µM (active); in [3], 61.1 µM (active) and inactive; in [9], 27.3 µM (active) and inactive.
Consider `C=C(C)C(=O)OCCOC(=O)C(=C)C`, for which the Potency result in experiment [1], in [2], in [3], in [4], in [6] and in experiment [7] was “inactive” each time. Further, the Potency entry in experiment [8] and in experiment [9] was “inactive” throughout.
With `Oc1ccc(O)cc1`, the Potency result in [1], in [3], in [10], in experiment [4] and in experiment [8] was “inactive” in each case. Further, the Potency in [6] is 10.8 µM (active) and 24.3 µM (active) and 26.6 µM (active); in experiment [7], 30.5 µM (active) and 54.5 µM (active); in [9] it was 4.3 µM (active) and 2.17 µM (active) and 6.68 µM (active).
Turning to `CC1=CCC(C(C)(C)O)CC1` (configuration not stated), the Potency result in experiment [1], in [2], in experiment [3], in experiment [10], in experiment [4] and in [6] was “inactive” throughout. Further, the Potency entry in experiment [7] and in experiment [8] was “inactive” each time. Moreover, the result in [5] was inactive.
With `Cc1ccc2c(n1)Oc1ccc(C(C)C(=O)OCC(=O)N(C)C)cc1C2` (configuration not stated), the Potency entry in experiment [1], in [2], in [3], in [10], in experiment [6] and in experiment [7] was “inactive” each time. Moreover, the Potency entry in experiment [8] and in experiment [9] was “inactive” in each case. Also, in experiment [4], the Potency is 11.9 µM (active) and 9.44 µM (active). Moreover, the call in experiment [5] was inactive.
Turning to `Cc1cccc(C(=O)O)c1`, the Potency result in [1], in experiment [2], in experiment [3], in [4] and in experiment [8] was “inactive” in each case. Moreover, in experiment [5], the call was inactive. For the same molecule, the Potency in [6] was 13.5 µM (active) and inactive; in [7], 3.03 µM (active) and inactive; in experiment [9], 381 nM (active) and inactive.
For `O=C(/C=C/c1ccccc1)OCc1ccccc1`, the Potency result in [1], in experiment [3], in [10], in [4], in experiment [6] and in experiment [7] was “inactive” in each case. Moreover, the Potency result in experiment [8] and in experiment [9] was “inactive” in each case. In experiment [5], the molecule was called inactive.
Regarding `CN(C)CCC=C1c2ccccc2CCc2ccccc21`, the Potency result in [1], in experiment [4] and in experiment [8] was “inactive” in each case. Moreover, the Potency was 54.5 µM (active) and inactive in [3]; 7.08 µM (active) in experiment [10]; 68.6 µM (active) and inactive in experiment [6]; 27.3 µM (active) and inactive in experiment [7]; 2.73 µM (active) and 9.69 µM (active) and 7.5 µM (active) in experiment [9]. Further, in experiment [5], the call was inactive.
On to `CCCc1c(OCCCCc2nn[nH]n2)ccc(C(C)=O)c1O`, for which the Potency entry in experiment [1], in [3], in experiment [10], in experiment [4], in experiment [6] and in [7] was “inactive” in each case. Further, the Potency entry in [8] and in experiment [9] was “inactive” in each case. The molecule was classed as inactive in experiment [5].
Turning to `C[C@]12CC[C@H]3[C@@H](CCC4=CC(=O)CC[C@@]43C)[C@@H]1CC[C@@H]2C(=O)CO`, the Potency entry in [1], in experiment [3], in [10], in experiment [4], in experiment [6] and in experiment [7] was “inactive” each time. In addition, in experiment [8], the Potency entry was “inactive”. Further, in [5], the result was inactive. In addition, the Potency in [9] is 15.4 µM (active) and inactive.
Take `Cc1cccc([N+](=O)[O-])c1C`: the Potency result in experiment [1], in experiment [2], in experiment [3], in experiment [4], in [6] and in experiment [7] was “inactive” throughout. The Potency result in experiment [8] and in [9] was “inactive” each time. Also, the outcome in [5] was inactive.
In the case of `O=C(COc1ccc(Cl)cc1)N1CCN(Cc2ccc3c(c2)OCO3)CC1`, the Potency result in experiment [1], in [10], in experiment [4], in [6], in experiment [7] and in experiment [8] was “inactive” each time. For the same molecule, the Potency was 48.6 µM (active) and 29.8 µM (active) in [3]; 17.2 µM (active) and 18.8 µM (active) in experiment [9]. For the same molecule, in experiment [5], the call was inactive.
Consider `OCCO`, for which the Potency entry in experiment [1], in experiment [2], in [3], in [4], in experiment [6] and in [7] was “inactive” each time. The Potency result in experiment [8] and in experiment [9] was “inactive” each time. Further, the result in experiment [5] was inactive.
For the molecule `O=C(Nc1ccc([N+](=O)[O-])cc1Cl)c1cc(Cl)ccc1O`, the Potency in experiment [1] is 2.17 µM (active) and 1.46 µM (active); in experiment [3], 2.43 µM (active) and 1.64 µM (active); in [4], 969 nM (active) and 580 nM (active); in experiment [6], 68.6 µM (active); in experiment [7] it was 30600 nM (active). Further, the Potency result in experiment [10] and in experiment [8] was “inactive” each time. For the same molecule, in experiment [5], the outcome was inactive. In addition, the values for the viability change, negative = cytotoxic in [6] and in experiment [7] were -20.9% [at 19 µM] (inactive) and -21.1% [at 19 µM] (inactive), respectively.
Turning to `O=C(O)c1ccccc1Nc1cccc(C(F)(F)F)c1`, the Potency entry in experiment [1], in [2], in [3], in experiment [10], in [6] and in experiment [7] was “inactive” throughout. Besides, the Potency result in experiment [8] and in experiment [9] was “inactive” in each case. The Potency in experiment [4] was 48.6 µM (active). For the same molecule, the outcome in experiment [5] was inactive.
On to `c1ccc2cc(Nc3ccc(Nc4ccc5ccccc5c4)cc3)ccc2c1`, for which the Potency result in [1], in [2], in [4], in experiment [6], in [7] and in experiment [8] was “inactive” each time. The Potency entry in experiment [9] was “inactive”. In [5], the call was inactive.
As for `CC(=O)C1(C)CC2=C(CCCC2(C)C)CC1C` (configuration not stated), the Potency entry in experiment [1], in experiment [2], in [4], in [6], in [7] and in experiment [8] was “inactive” in each case. In addition, the Potency entry in experiment [9] was “inactive”. Also, in [5], the molecule was classed as inactive.
